Screens as filed in PubChem BioAssay.
NS1 function inh – qHTS Assay for Inhibitors of Influenza NS1 Protein Function. Potency, µM (highest dose often 46.1 µM). hit rate 0.4% among 270,000. AID 2326, 2010; calls by dose curve; further: actives are rising curves; nearly all actives have a fitted effect of over 50% in size
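Compounds were scored for reversing the slow growth caused by influenza A NS1 in S. cerevisiae, measured by optical density at 600 nm. Assay medium contained 2% galactose at pH 6.0; NS1-free yeast of the same strain were the positive control.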
SARS PLpro yeast – qHTS of Yeast-based Assay for SARS-CoV PLP; hit rate 0.19% among 330,000; S. cerevisiae expressing SARS-CoV PLpro, growth rescue; Potency, µM (doses to about 32.9 µM), hits mostly activators; calls by dose curve; further: nearly all actives have a fitted effect of over 55% in size
Pf growth 48h – Primary qHTS for delayed death inhibitors of the malarial parasite plastid, 48 hour incubation. P. falciparum luciferase growth in erythrocytes, 48 h. Potency, µM (top dose mostly 28.7 µM), actives largely listed as inhibitors. hit rate 5.9% among 310,000
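A one-generation exposure of luciferase-tagged malaria parasites in RPMI 1640/Albumax erythrocyte culture, 37 C and 5% CO2. Inhibition is inferred from decreased luminescence after adding detection reagent.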
RE007 growth inh – qHTS Assay for Inhibitors of the HIV-1 protein Vpr | S. pombe RE007 Vpr strain, BacTiter-Glo ATP luminescence, 24 h | Potency, µM (doses to about 92.2 µM), most hits filed as inhibitors | hit rate 0.21% among 360,000 | AID 651644, 2012; active means well fitted falling curve with a large enough effect; inconclusive means small, poorly fitted or top-dose-only effect; inactive means no such curve, though single readings can be large or run the other way; further: nearly all actives have a fitted effect of over 50% in size
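Fission yeast strain RE007, carrying one chromosomally integrated HIV-1 vpr copy, was seeded at OD 0.01 in PMG+AL medium with 23 nL pinned compound. After 24 h at 30 °C and 99% humidity, viability was read by BacTiter-Glo luminescence.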
Pf growth 96h – Primary qHTS for delayed death inhibitors of the malarial parasite plastid, 96 hour incubation. P. falciparum luciferase reporter growth, 96 h. Potency, µM (titrated, usually from 28.7 µM), usual class: inhibitors. hit rate 6.9% among 320,000. AID 504834, 2011
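Compounds incubated with erythrocytes infected by luciferase-expressing P. falciparum (2% hematocrit, 0.05% parasitemia final) for 96 hours, 37 C in 5% CO2. Growth inhibition scored as decreased luciferase luminescence.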
Each line names hits and unclear results; the compound was inactive in the other large screens. Compounds with a hit are over-represented: about 9.5% of the library has one in this group of screens. Unless noted, the call rests on the fitted dose curve; in most records, active means well fitted inhibition curve with a large enough effect; inconclusive means small, poorly fitted or top-dose-only effect, or another doubt; inactive means no such curve, though single readings can be large or run the other way.

CC(=O)c1ccc(-c2cccc(-c3nc4ccccn4c3NC3CCCCC3)c2)cc1	Pf growth 48h 12µM, Pf growth 96h inconclusive (no result: NS1 function inh)
CCOC(=O)c1c(N2C(=O)Nc3ccccc3N2O)sc2c1CCCC2	Pf growth 96h inconclusive
Cc1cc2c(c(=O)n1-c1ccccc1)C1O[C@](c3ccsc3)(Cc3cc(C#N)ccc31)O2	Pf growth 48h inconclusive (no result: RE007 growth inh)
Cc1cc(N2CCN(C3CCCC3)CC2)n2c(nc3ccccc32)c1C#N	Pf growth 48h 0.29µM, Pf growth 96h 0.23µM
CCCCC1=CC2=C(c3ccco3)C(=O)C(C)(OC(=O)c3ccc(OC)cc3)C(=O)C2=CN1CCCCO (stereo unspecified)	Pf growth 48h inconclusive, Pf growth 96h inconclusive
CN1/C(=C\C(=O)CSc2nnc(NCc3ccccc3)s2)C(C)(C)c2ccccc21	Pf growth 48h 7.4µM, Pf growth 96h 6.6µM
COc1ccccc1NC(=O)c1ccc(NC(=O)c2ccco2)cc1	Pf growth 48h inconclusive
Cc1ccc(OCC(=O)Nc2nnc(S(=O)(=O)N3CCCCCC3)s2)cc1	Pf growth 96h inconclusive
CNc1cncc(-c2ccc(F)cc2F)n1	none (no result: NS1 function inh, SARS PLpro yeast, Pf growth 48h, Pf growth 96h)
Cc1cc(C(C)C)n2c(nc3ccccc32)c1C#N	none (no result: RE007 growth inh)
CC(O)[C@H]1CN=C(N)N1CCc1cc(C(F)(F)F)cc(C(F)(F)F)c1 (stereo partly specified)	Pf growth 48h inconclusive
Cc1cccc(Nc2nc(N3CCOCC3)nc(N3CCOCC3)n2)c1	Pf growth 48h inconclusive
O=C(COc1coc(CN2CCCc3ccccc32)cc1=O)Nc1cccc([N+](=O)[O-])c1	Pf growth 48h inconclusive, Pf growth 96h 6.6µM (no result: NS1 function inh)
CCOc1ccc(Nc2cc(C)nc(-n3nc(C)cc3C)n2)cc1	Pf growth 48h 1.9µM, Pf growth 96h inconclusive
Cc1ccc2nc(NCCCO)nc(-c3ccccc3)c2c1	Pf growth 96h inconclusive (no result: Pf growth 48h)
Cc1ccc(C(=O)NCCSc2ccccc2)cc1S(=O)(=O)Nc1ccccc1	none
O=C(Nc1ccc2oc(-c3ccccc3)nc2c1)c1ccc2c(c1)OCCO2	none
CCCNC(=O)C(Cc1ccccc1)NC(=O)c1ccc(-c2ccccc2)cc1 (stereo unspecified)	Pf growth 96h 1.5µM (no result: NS1 function inh)
COc1cc2c(cc1OC)C(=O)Cc1ccc3c(c1CN(C)CC2)OCO3	Pf growth 48h 9.3µM, Pf growth 96h inconclusive
Cc1ccc(N/C(N)=N/c2nc(C)cc(C)n2)cc1	Pf growth 48h inconclusive
O=C(O)CCCC(=O)N1N=C(c2ccccc2)CC1c1ccc2nccnc2c1 (stereo unspecified)	Pf growth 96h 3.7µM
c1ccc(-c2cccc(-c3ccccn3)n2)nc1	Pf growth 48h 1.5µM, RE007 growth inh inconclusive
CCOC(=O)C1=C(C)N=C2SC=C(C)N2C1c1ccc(OC)cc1 (stereo unspecified)	none
COc1ccccc1CN(C)CC(=O)Nc1cccc(S(=O)(=O)N2CCCCC2)c1	Pf growth 48h 11.7µM, Pf growth 96h inconclusive (no result: NS1 function inh)
c1ccc(Cn2c3ccccc3c3nnc(SCCN4CCCCC4)nc32)cc1	Pf growth 48h 9.3µM, Pf growth 96h inconclusive
Cc1cc(C)nc(SCc2nc3nc(C)cc(C)n3c2Br)n1	Pf growth 48h 10.4µM, Pf growth 96h 1.47µM
CCN1CCN(c2ccc(S(=O)(=O)N3CCCCC3)cc2NC(=O)/C=C/c2ccc([N+](=O)[O-])cc2)CC1	Pf growth 48h 2.1µM, Pf growth 96h 1.9µM (no result: NS1 function inh)
NNC(=O)c1nc[nH]c1C(=O)Nc1ccccn1	SARS PLpro yeast 14.1µM, Pf growth 96h inconclusive
CC(C)CC1Nc2ncnc(N3CCN(c4ccccc4)CC3)c2N(Cc2ccc(Br)cc2)C1=O (stereo unspecified)	Pf growth 48h 2.9µM, Pf growth 96h 5.9µM (no result: NS1 function inh)
c1ccc2c(c1)nc(Nc1ccc3c(c1)OCO3)c1nnnn12	NS1 function inh inconclusive, Pf growth 48h 10µM
CCOC(=O)c1c(NC(=O)COc2cccc3c2CCN(C)C3=O)sc2c1CCC2	Pf growth 48h inconclusive, Pf growth 96h 13µM
CC(C)CN(C(=O)c1cc(Cl)nc2ccccc12)C1CCS(=O)(=O)C1 (stereo unspecified)	Pf growth 48h inconclusive (no result: NS1 function inh)
O=C(/C=C/c1ccc(O)cc1)c1ccc(NC2=C(N3CCCCC3)C(=O)c3ccccc3C2=O)cc1	Pf growth 48h 0.52µM, Pf growth 96h 0.17µM
COc1ccccc1C(c1nnnn1Cc1ccccc1)N1CCN(c2nc3ccccc3s2)CC1 (stereo unspecified)	Pf growth 48h 3.29µM
O=C(O)CCNCC(=O)O	none (no result: SARS PLpro yeast, Pf growth 48h, RE007 growth inh, Pf growth 96h)
CN(C)C(=O)C12CCC(C)(c3nc4ccccc4nc31)C2(C)C (stereo unspecified)	Pf growth 96h 2.6µM
COc1cc(/C=C2\C(=N)N3N=C(S(C)(=O)=O)SC3=NC2=O)ccc1OCCOc1ccccc1C	Pf growth 48h 10µM, Pf growth 96h inconclusive
CN1CCN(c2nc3c(c(=O)n(C)c(=O)n3C)n2Cc2ccc(Cl)cc2)CC1	Pf growth 96h 0.12µM
COc1ccc(-c2csc(N3N=C(C)C(C)C3=O)n2)cc1 (stereo unspecified)	Pf growth 96h 12µM (no result: NS1 function inh)
COc1ccc(C(C)(NC(C)=O)c2nc(-c3cccc4cccnc34)cs2)cc1 (stereo unspecified)	none (no result: NS1 function inh, SARS PLpro yeast, Pf growth 48h, Pf growth 96h)
COc1ccc(NCC(=O)N/N=C/C=C\c2ccccc2)cc1	Pf growth 96h 2.62µM
NCCCC(O)(P(=O)(O)O)P(=O)(O)O	none (no result: NS1 function inh, SARS PLpro yeast, RE007 growth inh)
CN(CC(=O)Nc1ccc(Cl)cc1)C(=O)c1cccc(S(=O)(=O)NCc2ccccc2)c1	none
C/C(CCC(=O)OC[C@H]1O[C@H](C#Cc2ccccc2)C=C[C@@H]1Oc1ccc(C)cc1)=N\O[C@@H](C)CN1CCCCc2nc(C)c(C)cc21	Pf growth 48h 14.7µM, Pf growth 96h 4.15µM (no result: RE007 growth inh)
Cc1cccc(C(=O)NCC(c2cccs2)N2CCOCC2)c1 (stereo unspecified)	none (no result: NS1 function inh)
Cc1cc(C)c(NC(=O)CN2C(=O)NC3(CCCCC3)C2=O)c(Cl)c1	Pf growth 96h 13µM
O=C(Nc1ccccc1)c1nnsc1S(=O)c1ccc(Cl)cc1 (stereo unspecified)	RE007 growth inh 2.8µM
Cc1ccc(-c2nnc(CSc3nc4cc5c(cc4cc3C)OCO5)o2)cc1	Pf growth 96h 13µM
COc1ccc(Cl)cc1S(=O)(=O)NC(C)c1cnn(-c2ccccn2)c1C (stereo unspecified)	none (no result: NS1 function inh, SARS PLpro yeast, Pf growth 48h, Pf growth 96h)
CCn1cc([N+](=O)[O-])c(C(=O)N2N=C(c3ccc4ccccc4c3)CC2c2cc(Br)ccc2O)n1 (stereo unspecified)	NS1 function inh inconclusive, Pf growth 48h 3.29µM, Pf growth 96h inconclusive
Cc1ccc(NC(=O)c2ccc(S(=O)(=O)N(C)c3ccccc3)cc2)cc1S(=O)(=O)N1CCOCC1	none (no result: NS1 function inh, SARS PLpro yeast, Pf growth 48h, Pf growth 96h)
O=C(Cn1c2[n+](c3ccc(C(F)(F)F)cc31)CCCCC2)Nc1ccc(Br)cc1	Pf growth 48h 10.4µM, Pf growth 96h 10.4µM
